# Mtb betalactam = beta-lactam sensitization of Mtb H37Rv; M. tuberculosis H37Rv growth with meropenem, percent inhibition; inhibition, % at 25 µM; 330,000 compounds, 0.27% hits; AID 434955; call rule not given here;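 also: growth measured after seven days incubation then overnight dye step; 0% = bacteria only wells and 100% = bacteria with antibiotic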
# Rv3671c inh = Rv3671c (M. tuberculosis) protease inhibition; 320,000 compounds, 0.048% hits; P9WHR9; inhibition, % at 5.96 µM; AID 2606; in the data active = inhibition above about 38%;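 also: extracellular domain of Rv3671c used as enzyme; 0% = enzyme with DMSO and 100% = no enzyme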
# UGM FP inh = Mtb UDP-galactopyranose mutase inhibition. purified UGM, fluorescence polarization probe displacement. AID 504406. 320,000 compounds, 0.06% hits. inhibition, % at 10 µM. P9WIQ1; in the data active = inhibition above about 10%, passing the limit was not always enough; inconclusive = no clear call, values can overlap the other calls
# Mtb FBA inh = Mtb fructose-bisphosphate aldolase inhibition | AID 588726 | 360,000 compounds, 2.3% hits | inhibition, % at 1 µM | purified M. tuberculosis FBA, fluorescence read-out;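 also: 0% = vehicle and 100% = reference inhibitor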
# Target sequence (P9WQA3 whole entry, looked up): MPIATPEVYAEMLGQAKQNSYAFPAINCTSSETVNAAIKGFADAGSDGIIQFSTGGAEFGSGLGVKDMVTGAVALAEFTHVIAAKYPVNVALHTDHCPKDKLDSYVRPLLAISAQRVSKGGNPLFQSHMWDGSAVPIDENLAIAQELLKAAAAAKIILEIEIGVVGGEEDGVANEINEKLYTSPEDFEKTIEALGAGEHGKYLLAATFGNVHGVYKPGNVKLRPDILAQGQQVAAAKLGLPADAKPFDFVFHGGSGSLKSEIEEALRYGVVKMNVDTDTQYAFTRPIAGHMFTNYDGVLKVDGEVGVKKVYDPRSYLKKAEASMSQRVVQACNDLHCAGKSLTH
# GDH-TPI counter-1 = GDH-TPI coupled enzyme inhibition counter-screen; GDH-TPI coupled enzyme counterscreen, NADH absorbance; inhibition, % at 4.8 µM; 360,000 compounds, 1.2% hits; AID 588335; in the data active = inhibition above about 30%;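 also: 0% = DMSO wells and 100% = wells lacking the enzyme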
# RecA splice inh = Mtb RecA intein splicing inhibition; P9WHJ3; cell-free RecA intein splicing, fluorescence; inhibition, % (test concentration not listed); 290,000 compounds, 0.75% hits; AID 2221; in the data active = inhibition above about 30%; inconclusive = no clear call, values can overlap the other calls;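 also: 0% = vehicle wells and 100% = reference inhibitor control wells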
# Mtb FBA inh conf = Mtb FBA inhibition, confirmed. shares compounds with Mtb FBA inh. purified M. tuberculosis FBA, fluorescence read-out. inhibition, % at 1 µM. 5,600 compounds, 78% hits;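 also: 0% = vehicle wells and 100% = reference inhibitor wells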
# GDH-TPI counter-2 = GDH-TPI inhibition counter-screen for FBA inhibitors | inhibition, % at 1 µM | shares compounds with Mtb FBA inh | 5,600 compounds, 81% hits | GDH-TPI coupled enzyme counterscreen, fluorescence; in the data active = inhibition above about 10%
# GDH-TPI dose = GDH-TPI dose response counter-screen for Mtb FBA. 170 compounds, 79% hits. GDH-TPI coupled enzyme assay, fluorescence, artifact counterscreen. shares compounds with Mtb FBA inh. IC50, µM; call rule not given here
# An asterisk follows results filed as active; ? = inconclusive; nt = no result given; + = active, no number. Hits are enriched below; roughly 4% of the tested compounds scored in any of these assays. Rule as the data show it, unless noted: active = inhibition above about 27%; inactive = the rest.
SMILES,Mtb betalactam,Rv3671c inh,UGM FP inh,Mtb FBA inh,GDH-TPI counter-1,RecA splice inh,Mtb FBA inh conf,GDH-TPI counter-2,others
Cc1ccc(S(=O)(=O)N2CCCCC2)cc1NC(=O)CCN1C(=O)C2CC=CCC2C1=O (configuration not stated),-1,-7,-1,-2,-4,nt,nt,nt,
Cc1c(C(=O)Nc2ccc(Cl)cc2)c2ccccn2c1CCc1ccncc1,6,-6,-2,32*,8,0,12,1,GDH-TPI dose=0.97*
COC(=O)c1ccc(NC(=O)N2CCC(O)(c3cccnc3)CC2)cc1,0,0,-1,3,4,-4,nt,nt,
CCOC(=O)C1=C(C)NC(C)=C(C(=O)OCC)C1c1cccs1,8,-14,2,-3,8,-1,nt,nt,
Cc1ccccc1-c1cc(C(=O)O)nn1CC1CC(c2cccc([N+](=O)[O-])c2)=NO1 (configuration not stated),-2,-4,0,2,1,nt,nt,nt,
CCCCn1nc2cc(C(=O)N(CC)c3ccc(OC)cc3)ccc2c1OCC,0,3,1,28*,3,-2,112*,87*,
CCCCn1nc2cc(C(=O)NC3CCc4ccccc43)ccc2c1OCC (configuration not stated),0,2,-2,53*,-3,6,+,+,
COc1ccc(CC(=O)Nc2ccc(-c3cn4ccc(C)cc4n3)cc2)cc1,66,-22,0,58*,5,-1,168*,143*,
Cc1ccc2nc(-c3ccc(NC(=S)NCC(C)(C)CN(C)C)cc3)sc2c1,nt,nt,nt,77*,2,nt,69*,53*,
COc1cccc(NC(=O)CN(C)C(=O)c2cc(-c3ccco3)nc3ccccc23)c1,-5,7,nt,69*,14,2,3,0,
CCc1ccc(NC(=O)CN(CC(=O)Nc2ccc(CC)cc2)CC(C)O)cc1 (configuration not stated),85,0,-2,-2,9,-8,nt,nt,
O=C(NCCc1ccc(Cl)cc1Cl)C1=CC=CN2CCS(=O)(=O)N=C12,-3,-3,-1,27*,8,nt,178*,129*,
CC(C)CC1c2[nH]c3ccccc3c2CCN1C(=O)c1cnccn1 (configuration not stated),-2,4,1,nt,nt,-3,nt,nt,
O=C(NCCc1ccccc1)C1Cc2c(-c3ccc4c(c3)OCO4)ccnc2O1 (configuration not stated),nt,nt,nt,47*,-4,nt,29*,36*,
Cc1noc(C)c1S(=O)(=O)Nc1ccccc1Oc1ccccc1,0,-3,0,-5,4,6,nt,nt,
CC(=O)N(C(C)=O)c1ncc2c([nH]c3ccccc32)c1C#N,4,-2,-1,38*,11,nt,+,189*,
CCOc1ccc2nc(C(C)O)[nH]c2c1 (configuration not stated),-1,3,2,3,3,1,nt,nt,
COc1ccc(C2Nc3ccccc3C(=O)N2c2ccc(C)cc2)cc1COc1ccccn1 (configuration not stated),-1,-16,1,34*,11,-1,+,+,
COc1ccc(-c2cc(CNC(C)=O)on2)cc1,-3,7,-3,-5,-2,1,nt,nt,
O=S(=O)(Nc1cccc2ccccc12)N1CCCC1,5,-2,5,28*,-5,3,72*,59*,
CC(C)(C)NC(=O)c1nc2nc(-c3ccccc3)cc(C(F)(F)F)n2n1,9,6,-1,32*,1,8,91*,62*,
O=C(CSc1nnc(CNC(=O)c2c(F)cccc2F)o1)NCc1ccccc1Cl,-8,1,0,4,7,1,nt,nt,
COc1ccc(CNCc2cccc3ccccc23)cc1,2,nt,1,3,21,1,nt,nt,
O=C(N/N=C/c1cccc(O)c1)NC1CCCCC1,-1,-5,-2,4,7,-3,nt,nt,
CC(Oc1ccccc1F)C(=O)NNC(=O)c1cc2ccccc2o1 (configuration not stated),-4,-1,2,1,5,2,nt,nt,
SMILES,Mtb betalactam,Rv3671c inh,UGM FP inh,Mtb FBA inh,GDH-TPI counter-1,RecA splice inh,Mtb FBA inh conf,GDH-TPI counter-2,others
Cc1nn(CC(=O)NC2CCS(=O)(=O)C2)c(C)c1S(=O)(=O)N(C)C (configuration not stated),-1,-2,3,-2,-4,nt,nt,nt,
CCn1c(=O)c2cc(C(=O)N3CCCC3)sc2c2ccccc21,nt,nt,nt,nt,nt,1,nt,nt,
COc1ccc(-c2cc(=O)c3ccc(O)cc3o2)cc1OC,nt,nt,nt,54*,25,nt,6,4,
COc1ccccc1C(=O)NCC(=O)OCC(=O)Nc1cccc(S(=O)(=O)N2CCCCCC2)c1,7,-2,-1,0,2,nt,nt,nt,
Cc1ccc(C2CC(c3ccccc3)=NN2c2ccccc2)o1 (configuration not stated),8,3,1,43*,6,1,15,8,GDH-TPI dose=1.3*
COc1ccc(/C=N/NC(=O)c2ccc3nc[nH]c3c2)cc1,-5,-2,0,1,13,-1,nt,nt,
Cc1csc(NC(=O)c2ccccc2O)n1,0,2,-2,66*,21,2,99*,85*,
Cc1[nH]nc2c1C(C1CC=CCC1)C(C#N)=C(N)O2 (configuration not stated),-1,-1,0,2,3,nt,nt,nt,
O=c1[nH]cccc1-c1nc2cc(Cl)ccc2n1Cc1ccccc1,-2,-5,0,77*,1,-1,5,-2,
COCCCn1c(C(=O)N2CCOCC2)cc2c(=O)n3cccc(C)c3nc21,3,3,-1,72*,18,-1,55*,43*,
Nc1cc2[nH]c(=O)c3ccccc3c2cc1Br,nt,nt,nt,11,21,nt,nt,nt,
NC1=NC(=O)/C(=C\c2cccnc2)S1,-3,9,-1,1,20,2,nt,nt,
O=C(O)c1ccccc1Nc1ccnc(Cl)n1,-1,6,0,28*,10,-1,+,144*,
COc1ccccc1/C=C\C=N\NC(=O)c1ccco1,-4,1,3,-1,6,-1,nt,nt,
CC(/C=N/n1c(-c2cc(C)[nH]n2)n[nH]c1=S)=C\c1ccco1,-1,6,-1,-1,12,nt,nt,nt,
CCC(C)(C)NC(=S)Nc1ccc(-c2nc3ccc(C)cc3s2)cc1,1,-13,-1,92*,28,-6,2,-3,
